According to PubChem BioAssay:
Several values for one entry are separate records, joined by “and”; a condition that tells them apart may be missing. Equal entries are not always repeated. Activity calls are given as the source filed them.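 The calls were made as follows, unless noted: active = compounds that lower survival of HCT116 colon cancer cells in the luminescence readout, no numeric limit stated; inactive = the rest.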

Columns and labels:
[1] = stimulators of nuclear beta-catenin in C2C12, primary screen, imaging, WNT3A-conditioned medium, mouse C2C12, NPC library (AID 1117326; in the data active = nuclear beta-catenin stimulation mostly above about 4.2%, no sharp cut-off; inactive = mostly below about 10%); settings: stronger effect = higher value
[2] = growth inhibition of GSK3B-pretreated HCT116 cells – cell-based, CellTiter-Glo, 0.2 to 20 µM (AID 1117336;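 active = compounds lowering colon cancer cell viability after pretreatment blocking the GSK3B kinase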); settings: HCT116 viability after GSK3B inhibitor, at 20 µM, stronger effect = higher value
[3] = inhibition of endothelial tube formation, primary screen, imaging, VEGF stimulated, CD31 staining, tube area, NPC library (AID 1117340;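 active = compound that reduces growth-factor-driven endothelial tube area in a mixed cell culture, no cutoff stated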); settings: VEGF-stimulated ADSC/ECFC co-culture, at 10 µM, stronger effect = higher value
[4] = HCT116 colon cancer cell growth inhibition, primary screen, CellTiter-Glo luminescence, NPC library (AID 1117342); settings: at 20 µM (top of the series)
[5] = CellTiter-Glo luminescent readout of SW480 viability loss, NPC library primary (AID 1117343;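 active = compounds that lower viability of the colon cancer cells in the luminescence readout, with no numeric limit stated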); settings: CellTiter-Glo luminescence; at 20 µM (top of the series) unless noted
[6] = decreased DLD-1 cellular survival, CellTiter-Glo luminescent readout, NPC compound collection, primary HTS (AID 1117346;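 active = compounds that lower survival of DLD-1 colon cancer cells in the luminescence readout, no cutoff given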); settings: DLD-1 viability, CellTiter-Glo luminescence; at 20 µM (top of the series)
[7] = modulation of C. elegans fzo-1 (AID 1259413; call rule not given here;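 also: fzo-1 mutant C. elegans worms in liquid wells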); settings: C. elegans fzo-1 modulator screen, mean read-out; stronger effect = higher value
[8] = differential killing of epithelial or mesenchymal cells, primary screen, imaging, PC-3E GFP, TEM4-18 mCherry, co-culture (AID 1345086;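 active = compounds killing one labelled cell type while sparing the other, by normalised counts and ratio limits, not self-fluorescent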;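 as to all read-outs here: cells exposed to compound for 72 h before imaging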;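 as to red/green cell ratio (normalised): normalised mesenchymal count divided by normalised epithelial count so high means epithelial killing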); settings: imaging cell counts, at 1 µM; for red/green cell ratio (normalised): actives lie on both sides, counts scaled to control wells, 1 = unselective
[9] = survival rescue of mitochondrial mutant cells in low glucose, primary screen, MELAS cybrids, Rieske KO mouse fibroblasts, CellTiter-Glo (AID 1508586;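 active = mean z-score across replicates of 1.96 or higher in either the MELAS or the Rieske mutant cell line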;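 also: z relative to plate mean and SD of compound and empty wells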)
[10] = target: Mitogen-activated protein kinase 7 (Homo sapiens) (UniProt Q13164); experiment: ERK5 transactivation activators in reporter cells, primary screen, cell-based, HTS (AID 1508626;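 active = luciferase signal above three times the same-plate solvent-only control wells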;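 also: luciferase driven by Gal4-ERK5 fusion binding five Gal4 sites before minimal TATA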); settings: HeLa Gal4-ERK5 transactivation, 18 h, at 5 µM, stronger effect = higher value
[11] = viability rescue of complex I mutant cybrids, primary screen, cell-based, galactose medium, ATP luminescence (AID 1645843;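 active = z-score of at least 1.8 in each of two replicates, scored against plate mean and spread of sample wells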;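 also: positive z means more ATP and so rescue of galactose-driven cybrid death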); settings: complex I mutant cybrid cells, 72 h, stronger effect = higher value
[12] = hESC survival regulators, cell-based (AID 493140; call rule not given here;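 also: cells exposed to compounds for four days before counting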); settings: human embryonic stem cell survival screen; stronger effect = higher value
[13] = stimulators of insulin release from INS-1E, primary screen, cell-based, 5 mM glucose, NPC library (AID 1117329;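 active = compound raises insulin release from rat beta cells at 5 mM glucose, no numeric limit stated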); settings: rat INS-1E insulin secretion, at 10 µM, stronger effect = higher value
[14] = glucagon-like peptide 1 release enhancers, primary assay, NCI-H716 cell line, NPC library (AID 1117341;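 active = compound raises GLP1 secretion from the human gut endocrine cells, with no numeric limit stated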); settings: NCI-H716 cells, at 10 µM, stronger effect = higher value
[15] = target: 6-phosphogluconate dehydrogenase, decarboxylating (Homo sapiens) (UniProt P52209); experiment: 6PGD enzyme inhibitors, primary screen, biochemical, human, recombinant enzyme, NADPH absorbance (AID 1159550;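 active = at least 20% inhibition of 6-phosphogluconate dehydrogenase activity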); settings: recombinant 6PGD, NADPH absorbance 341 nm; at 10 µM; stronger effect = higher value
[16] = target: NAD(+) hydrolase SARM1 (Homo sapiens) (UniProt Q6SZW1); experiment: SARM1 TIR NADase inhibitors, cell lysate, NAD-Glo luminescence (AID 1508614;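 active = compound whose remaining NAD level is above about 45 nM, limit read from the data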;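 also: higher remaining NAD means stronger inhibition of SARM1 NADase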); settings: SAM-TIR HEK293T lysate NADase, at 1 µM, stronger effect = higher value
[17] = sensitizers of A549 cells to miR-34 induction, primary screen, imaging, A549 dox-inducible miR-34, nuclei and caspase counts (AID 1347080;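 active = compounds whose cell count with miR-34 switched on is under 0.7 times the count with it off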); settings: A549 miR-34 inducible, Hoechst nuclei count, 48 h
[18] = measured here: epithelial PC-3E GFP cell survival
[19] = measured here: mesenchymal TEM4-18 mCherry cell survival
[20] = MELAS cybrid survival, CellTiter-Glo 48 h, stronger effect = higher value
[21] = Rieske KO mouse fibroblast survival, CellTiter-Glo 72 h

Sequence of Mitogen-activated protein kinase 7 (Homo sapiens) (Q13164 whole entry, looked up, the tested form may be a part): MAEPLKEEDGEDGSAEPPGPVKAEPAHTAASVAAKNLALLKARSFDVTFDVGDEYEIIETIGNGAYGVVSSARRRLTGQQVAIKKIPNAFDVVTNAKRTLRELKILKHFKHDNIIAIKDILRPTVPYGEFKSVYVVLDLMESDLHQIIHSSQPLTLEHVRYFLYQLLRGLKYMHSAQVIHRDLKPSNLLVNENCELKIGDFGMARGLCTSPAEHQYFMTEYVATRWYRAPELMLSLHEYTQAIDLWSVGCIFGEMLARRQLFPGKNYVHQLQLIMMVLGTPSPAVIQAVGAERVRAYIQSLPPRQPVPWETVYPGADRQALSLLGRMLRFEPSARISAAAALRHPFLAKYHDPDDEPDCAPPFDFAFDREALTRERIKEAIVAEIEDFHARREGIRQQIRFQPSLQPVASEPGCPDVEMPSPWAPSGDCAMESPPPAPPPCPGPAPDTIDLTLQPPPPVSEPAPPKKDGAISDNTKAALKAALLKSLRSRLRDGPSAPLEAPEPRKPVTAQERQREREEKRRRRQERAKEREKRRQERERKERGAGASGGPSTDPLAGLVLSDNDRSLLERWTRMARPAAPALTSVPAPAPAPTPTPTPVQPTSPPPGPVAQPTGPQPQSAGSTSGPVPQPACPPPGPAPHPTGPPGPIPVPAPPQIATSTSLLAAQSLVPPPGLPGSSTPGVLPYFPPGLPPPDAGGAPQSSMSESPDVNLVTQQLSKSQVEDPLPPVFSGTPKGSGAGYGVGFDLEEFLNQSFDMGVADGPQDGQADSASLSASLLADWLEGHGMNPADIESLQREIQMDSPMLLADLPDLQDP
Sequence of NAD(+) hydrolase SARM1 (Homo sapiens) (Q6SZW1 whole entry, looked up): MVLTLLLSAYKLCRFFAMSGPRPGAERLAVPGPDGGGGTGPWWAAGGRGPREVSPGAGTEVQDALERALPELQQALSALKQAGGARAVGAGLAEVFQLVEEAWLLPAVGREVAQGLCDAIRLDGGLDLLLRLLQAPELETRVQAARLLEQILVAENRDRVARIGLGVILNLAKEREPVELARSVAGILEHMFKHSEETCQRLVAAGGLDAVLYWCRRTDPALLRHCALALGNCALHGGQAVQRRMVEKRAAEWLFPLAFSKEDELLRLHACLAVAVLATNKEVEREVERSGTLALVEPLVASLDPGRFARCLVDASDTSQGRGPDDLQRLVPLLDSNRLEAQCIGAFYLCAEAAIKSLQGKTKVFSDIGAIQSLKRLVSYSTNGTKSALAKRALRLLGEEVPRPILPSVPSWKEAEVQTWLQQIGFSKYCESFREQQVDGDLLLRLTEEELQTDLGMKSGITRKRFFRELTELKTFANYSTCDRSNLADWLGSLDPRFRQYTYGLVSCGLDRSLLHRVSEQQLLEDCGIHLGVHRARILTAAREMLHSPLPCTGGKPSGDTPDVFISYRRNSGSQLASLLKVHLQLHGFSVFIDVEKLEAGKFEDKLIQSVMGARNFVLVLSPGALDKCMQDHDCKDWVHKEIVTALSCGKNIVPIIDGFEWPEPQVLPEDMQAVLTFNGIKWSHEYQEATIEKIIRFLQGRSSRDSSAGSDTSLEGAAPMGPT
Sequence of 6-phosphogluconate dehydrogenase, decarboxylating (Homo sapiens) (P52209 whole entry, looked up): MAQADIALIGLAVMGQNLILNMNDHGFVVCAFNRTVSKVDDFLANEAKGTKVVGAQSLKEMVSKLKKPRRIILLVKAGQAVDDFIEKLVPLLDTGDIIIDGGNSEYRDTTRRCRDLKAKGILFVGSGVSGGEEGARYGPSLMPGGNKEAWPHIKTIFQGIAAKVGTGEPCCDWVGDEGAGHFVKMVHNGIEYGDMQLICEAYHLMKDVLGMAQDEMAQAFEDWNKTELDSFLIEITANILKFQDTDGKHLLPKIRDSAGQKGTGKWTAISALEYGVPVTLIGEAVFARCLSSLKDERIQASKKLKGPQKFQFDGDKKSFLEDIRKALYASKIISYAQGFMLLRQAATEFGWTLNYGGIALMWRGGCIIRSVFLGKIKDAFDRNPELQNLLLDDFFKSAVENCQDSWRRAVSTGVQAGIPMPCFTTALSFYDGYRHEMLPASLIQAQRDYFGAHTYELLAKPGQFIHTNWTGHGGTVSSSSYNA

## NC(=O)C1(N2CCCCC2)CCN(CCCN2c3ccccc3CCc3ccc(Cl)cc32)CC1
[1]; at 10 µM
  nuclear beta-catenin stimulation: 1.5% (inactive)
[1]; stimulation, at 2 µM
  nuclear beta-catenin stimulation: 12.3%
[2]
  viability decrease: 99.5% (active)
[3]
  tube area decrease: 109% (active)
[4]
  inhibition of viability: 99.4% (active)
[5]
  viability decrease (inhibition): 102% (active)
[6]
  viability decrease (inhibition): 102% (active)

## Cc1cc(-n2nc3ccc(Cl)cc3n2)c(O)c(C(C)(C)C)c1
[1]; at 10 µM
  nuclear beta-catenin stimulation: 3.3% (inactive)
[1]; stimulation, at 2 µM
  nuclear beta-catenin stimulation: 10.1%
[2]
  viability decrease: 29.7% (inactive)
[4]
  inhibition of viability: 22.8% (inactive)
[5]
  viability decrease (inhibition): 1.3% (inactive)
[6]
  viability decrease (inhibition): 8% (inactive)

## NC(=O)c1cccnc1
[1]; at 10 µM
  nuclear beta-catenin stimulation: 0.1% (inactive)
[1]; stimulation, at 2 µM
  nuclear beta-catenin stimulation: 7.7%
[2]
  viability decrease: 7% (inactive)
[3]
  tube area decrease: -7.9% (inactive)
[4]
  inhibition of viability: 11.2% (inactive)
[5]
  viability decrease (inhibition): 1.3% (inactive)
[6]
  viability decrease (inhibition): 4.3% (inactive)
[7]
  mean signal: 256 (inactive)
[8]
  red/green cell ratio (normalised): 1.14 (inactive)
[8]; [18]
  normalised cell number: 1.05
[8]; [19]
  normalised cell number: 1.2
[9]; [20]
  z-score: -0.258 (inactive) and -0.151 (inactive) and -0.172 (inactive)
[9]; [21]
  z-score: 0.704 and -0.543 and -0.673
[10]
  luciferase signal: 32 AU (inactive)
[11]
  z-score: 0.75 (inactive) and 0.635 (inactive)

## CC(C)NCC(O)COc1cccc2[nH]ccc12 (stereo not drawn)
[12]
  survival: 5.75 (inactive)
[13]
  insulin secretion stimulation: 0.3% (inactive)
[2]
  viability decrease: 17.5% (inactive)
[3]
  tube area decrease: 0% (inactive)
[14]
  GLP1 secretion stimulation: 1.4% (inactive)
[4]
  inhibition of viability: -13.4% (inactive)
[5]
  viability decrease (inhibition): -0.7% (inactive)
[6]
  viability decrease (inhibition): -7.1% (inactive)
[15]
  inhibition: 11.4% (inactive)
[7]
  mean signal: 248 (inactive)
[8]
  red/green cell ratio (normalised): 1.41 (inactive)
[8]; [18]
  normalised cell number: 0.83
[8]; [19]
  normalised cell number: 1.17
[9]; [20]
  z-score: -0.583 (inactive) and -0.452 (inactive)
[9]; [21]
  z-score: -0.0517 and -0.221
[16]
  remaining NAD: 10 nM (inactive)
[10]
  luciferase signal: 84 AU (inactive)

## CC(C)(C)NC(=O)[C@@H]1C[C@@H]2CCCC[C@H]2CN1C[C@@H](O)[C@H](Cc1ccccc1)NC(=O)[C@H](CC(N)=O)NC(=O)c1ccc2ccccc2n1
[13]
  insulin secretion stimulation: 1.9% (inactive)
[2]
  viability decrease: 45.8% (inactive)
[3]
  tube area decrease: 29.6% (inactive)
[14]
  GLP1 secretion stimulation: -3.7% (inactive)
[4]
  inhibition of viability: 74% (active)
[5]
  viability decrease (inhibition): 92.3% (active)
[6]
  viability decrease (inhibition): 88.3% (active)

## CCN(CC)CCOc1ccc(Cc2ccccc2)cc1
[1]; at 10 µM
  nuclear beta-catenin stimulation: 2.1% (inactive)
[1]; stimulation, at 2 µM
  nuclear beta-catenin stimulation: 14.6%
[2]
  viability decrease: 67.3% (active)
[4]
  inhibition of viability: 67.4% (active)
[5]
  viability decrease (inhibition): 83.4% (active)
[6]
  viability decrease (inhibition): 55.9% (active)
[17]; stronger effect = lower value, cell number ratio, induced over uninduced
  fold change: 0.97 (inactive)
[17]; measured here: relative caspase fold change +Dox/-Dox
  fold change: 0.737
[17]; measured here: total cells with miR-34 induction, stronger effect = lower value
  cell count: 8340
[17]; measured here: total cells without miR-34 induction
  cell count: 8600
[11]
  z-score: -0.96 (inactive)
